# Measured values from PubChem BioAssay.
# Active and inactive are the calls of the source. The rule behind the calls is not given here.
# Target: L-lactate dehydrogenase (Plasmodium falciparum (isolate CDC / Honduras)) (UniProt Q27743)
# Assay: PfLDH activity inhibition – cell lysate, 3D7 strain, counter-screen for P. falciparum growth inhibition project (AID 2304);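 note: 0% = vehicle and 100% = reference inhibitor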
# Conditions: P. falciparum 3D7 crude extract, LDH APAD/NBT absorbance; at 2 µM; hits give high values
# Sequence of L-lactate dehydrogenase (Plasmodium falciparum (isolate CDC / Honduras)) (Q27743 whole entry, looked up): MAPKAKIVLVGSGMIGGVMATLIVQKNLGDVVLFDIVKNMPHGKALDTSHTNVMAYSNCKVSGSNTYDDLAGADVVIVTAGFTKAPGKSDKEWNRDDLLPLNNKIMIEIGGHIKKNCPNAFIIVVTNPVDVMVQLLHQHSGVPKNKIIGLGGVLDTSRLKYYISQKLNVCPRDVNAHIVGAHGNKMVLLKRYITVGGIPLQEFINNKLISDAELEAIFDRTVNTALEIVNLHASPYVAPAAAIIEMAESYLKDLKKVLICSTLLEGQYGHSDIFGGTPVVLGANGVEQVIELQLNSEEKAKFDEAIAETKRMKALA
row,Compound,inhibition
1,COc1cccc2c1CCN(CCN1CCC(NC(=O)c3ccc(-c4cccc(Cl)c4Cl)cc3)CC1)C2,-1% (inactive)
2,C=CCC1OC(=O)c2cc(OC)cc(OC)c21 (configuration not stated),2% (inactive)
3,COCC(=O)Nc1nc2ccccc2[nH]1,-5% (inactive)
4,COc1ccc(NC(=O)C2c3ccccc3C(=O)N(C3CCCC3)C2c2cccs2)cc1 (configuration not stated),-1% (inactive)
5,CN1C[C@@H](c2ccccc2)c2cc(O)c(CN3CCCCC3)cc2C[C@H]1Cc1ccccc1,-8% (inactive)
6,CO/C(=C\C=C\c1cc2cc(Cl)c(Cl)cc2[nH]1)C(=O)NC1CCN(CCNc2ccccc2)CC1,1% (inactive)
7,CC(C)(CC1CCCCC1)NC(=O)[C@H](CC1CCCCC1)Nc1ccc(C#N)c2ccccc12,-2% (inactive)
8,CC[C@H](NC(=O)c1ccc(NC(=O)OC(C)(C)C)cc1)C(=O)N[C@@H](CO)C(=O)NCCCCc1ccccc1,1% (inactive)
9,COc1ccccc1CNC(=O)c1ccc(N2CCN(c3ccncc3)CC2)cn1,2% (inactive)
10,CCCCCCCCCc1c(C)[nH]c2ccccc2c1=O,7% (inactive)
11,NC(N)=NN=Cc1ccc2c(c1)Cc1ccccc1-2,-2% (inactive)
12,CC(C)(C)c1ccc(C(=O)NC2CCC(CCN3CCc4ccc(S(C)(=O)=O)cc4CC3)CC2)cc1C(F)(F)F (configuration not stated),-8% (inactive)
13,O=C(Nc1ccc2c(c1)OCO2)c1cc(-c2cccnc2)cnc1NCc1ccc2c(c1)OCO2,2% (inactive)
14,COc1ccc(Nc2ccnc3cc(-c4ccccn4)ccc23)cc1OC,1% (inactive)
15,CC(C)Cn1c(Sc2ccc(C#N)c([N+](=O)[O-])c2)nnc1-c1cccs1,5% (inactive)
16,Cc1cc(NC(=O)c2ccco2)ccc1OC1CCN(Cc2ccc(F)cc2)C1 (configuration not stated),5% (inactive)
17,Cn1cncc1CNCc1ccc(-c2cccc(-c3nc4ccccc4[nH]3)c2)cc1,-1% (inactive)
18,COc1cc(C(=O)N2CCOC(CCN3CCc4c(c5ccccc5n4C)C3)(c3ccc(Cl)c(Cl)c3)C2)cc(OC)c1OC (configuration not stated),-4% (inactive)
19,CC(C)C[C@H](NC(=O)c1cc2ccccc2s1)C(=O)N[C@H]1CCN(Cc2ccc(I)c(OCCN3CCCC3)c2)C1,-1% (inactive)

row,Compound,inhibition
1,O=C(Nc1cc(F)cc(F)c1)N1CCOC(CCN2CCC(c3ccccc3)CC2)(c2ccc(Cl)c(Cl)c2)C1 (configuration not stated),0% (inactive)
2,COc1ccc(-c2nc3cccnc3n2CC(=O)Nc2cc(Cl)c(Cl)cc2Cl)c(OC)c1,1% (inactive)
3,CCCCn1c(C(C)Oc2ccc(Cl)cc2Cl)nc2cc(S(N)(=O)=O)ccc21 (configuration not stated),-2% (inactive)
4,CC(C)N1CCN(c2ccc(OCCCN3CCN(c4cccc(Cl)c4Cl)CC3)c(C(F)(F)F)c2)CC1,0% (inactive)
5,COc1ccc(OC)c(Cc2cnc3nc(N)[nH]c(=O)c3c2C)c1,3% (inactive)
6,CCCCCCNC(=O)C1Cc2c([nH]c3ccc(C)cc23)C2(CCN(CCc3ccccc3)CC2)N1 (configuration not stated),4% (inactive)
7,COc1cccc(NC(=O)NC2CCN(c3ccnc(Nc4cc(OC)c(OC)c(OC)c4)n3)C2)c1 (configuration not stated),-2% (inactive)
8,Fc1ccc2nc(-c3ccc(-c4ccc(CNCCc5ccncc5)cc4)s3)[nH]c2c1,-3% (inactive)
9,CC(C)C[C@@H](NC(=O)OC(C)(C)C)C(=O)Nc1ccc(Cc2ccc(NC(=O)[C@@H](CC(C)C)NC(=O)OC(C)(C)C)cc2)cc1,6% (inactive)
10,COc1ccc(CNCCc2cccs2)cc1-c1ccc(S(=O)(=O)NCCN2CCCC2)s1,2% (inactive)
11,O=c1c(NCCCN(Cc2ccc(F)cc2)c2ccccn2)c(NCc2cccnc2)c1=O,-2% (inactive)
12,CC(C)CNCc1ccc(-c2ccc(CN(CCCN3CCN(C)CC3)C(=O)CCC3CCCC3)cc2)cc1,5% (inactive)
13,CC(=O)C1=NN(c2ccc(C)cc2)C(c2cccs2)N1c1ccccc1 (configuration not stated),-4% (inactive)
14,CCn1cc(-c2cc(C(=O)Nc3ccc(OC)cc3C)c3ccccc3n2)c(C)n1,2% (inactive)
15,O=C(c1ccc(-c2ccc(-c3nc4ccc(C(F)(F)F)cc4[nH]3)s2)cc1)N1CCCCC1CN1CCC(O)C1 (configuration not stated),3% (inactive)
16,O=C(NCC1CCN(CCN2CCc3ccc4c(c3C2)OCO4)CC1)c1ccc(-c2ccc(C(F)(F)F)cc2)cc1,-5% (inactive)
17,O=C(NCCCCCN1CCC(c2c[nH]c3ccccc23)CC1)c1ccc(Cl)c(Cl)c1,-2% (inactive)
18,FC(F)(F)c1ccc2nccc(NN=CC=Cc3ccccc3)c2c1,-1% (inactive)
